The record followed here is PubChem BioAssay (NCATS).

Assay [1] addresses Cellular tumor antigen p53 (Homo sapiens) (UniProt P04637). In words: Primary qHTS for small molecule compounds that upregulate eGFP-tagged delta133p53alpha (in N-terminal) cells. (AID 2060322). Also: nearly all actives have a fitted effect of over 75% in size. Also: potency is read from the fitted curve at half-maximal effect.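 As to activation: 0% = DMSO vehicle and 100% = reference activator.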 To be noted: NCI-H358 eGFP-delta133p53alpha fluorescence, 24 h; activation: stronger effect = higher value. The gist of the method: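 NCI-H358 cells pre-induced 24 h with 10 ng/ml doxycycline to express N-terminal eGFP-delta133p53alpha, then dosed 24 h at 37C without doxycycline; fixed, Hoechst-stained, GFP intensity by laser scanning cytometry, normalized to DMSO (0%) and 57.5 uM 5-azacytidine (100%).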
On the technique in general: Quantitative high-throughput screening tests each substance at several concentrations.

Assay [2] deals with Aldehyde dehydrogenase, mitochondrial (Homo sapiens) (UniProt P05091). Put plainly: qHTS for Inhibitors of the Aldehyde Dehydrogenase Family (ALDH2) Primary screen (AID 2061308).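 Also: plate controls were vehicle for no effect and reference inhibitor for full effect; nearly all actives have a fitted effect of over 55% in size.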 The note with it: ALDH2 enzyme inhibition qHTS, 1536-well; series mostly up to 56 µM.
The target in assay [3] is Retinaldehyde dehydrogenase 3 (Homo sapiens) (UniProt P47895). In words: qHTS for Inhibitors of the Aldehyde Dehydrogenase Family (ALDH1A3) Primary screen (AID 2061315).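 Also: plate controls were DMSO vehicle for no effect and reference inhibitor for full effect.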 The note with it: ALDH inhibition qHTS; series mostly up to 56 µM.
The nature of assay [4]: BET inhibitor-based combinations targeting novel dependencies in MECOM-rearranged (r) AML: OCI-AML3 cell line (AID 2202232). Also: nearly all actives have a fitted effect of over 35% in size. Also: potency is read from the fitted curve at half-maximal effect. To be noted: CellTiter-Glo luminescence, 48 h; Potency: OCI-AML3 viability; series mostly up to 46 µM. The gist of the method: (§1)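 Readout: CellTiter-Glo luminescence. Exposure: 48 h, 11 concentrations, 500 cells/well. Metric: AUC and within-line Z-AUC after DMSO/empty-well normalization.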

The nature of assay [5]: BET inhibitor-based combinations targeting novel dependencies in MECOM-rearranged (r) AML: HNT-34 cell line (AID 2202234). Also: nearly all actives have a fitted effect of over 35% in size. Also: potency is read from the fitted curve at half-maximal effect. To be noted: HNT-34 AML viability, CellTiter-Glo luminescence, 48 h; series mostly up to 46 µM. A digest of the protocol: (§2)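 Seeding density was 500 cells/well, and drug exposure lasted 48 hr under standard culture conditions. Read-out used CellTiter-Glo reagent with a 15 min room-temperature incubation before luminescence measurement; AUC and Z-AUC summarize the normalized responses.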
Background: Cellular ATP, detected with luciferase, serves as a proxy for viable cell number.

A short description of assay [6]: BET inhibitor-based combinations targeting novel dependencies in MECOM-rearranged (r) AML: UCSD-AML1 cell line (AID 2202235). Also: nearly all actives have a fitted effect of over 40% in size. Also: potency is read from the fitted curve at half-maximal effect. To be noted: UCSD-AML1 AML cells viability, CellTiter-Glo, 48 h; series mostly up to 46 µM. The gist of the method:
as §2

A short description of assay [7]: BET inhibitor-based combinations targeting novel dependencies in MECOM-rearranged (r) AML: AML-191 cell line (AID 2202236; also: nearly all actives have a fitted effect of over 35% in size; also: potency is read from the fitted curve at half-maximal effect). The note with it: AML-191 viability, CellTiter-Glo luminescence, 48 h; series mostly up to 46 µM. A digest of the protocol: as §1
Assay [8] is described as follows: BET inhibitor-based combinations targeting novel dependencies in MECOM-rearranged (r) AML: AML-194 cell line (AID 2202237; also: nearly all actives have a fitted effect of over 40% in size; also: potency is read from the fitted curve at half-maximal effect). To be noted: AML-194 (MECOM-r AML) viability, CellTiter-Glo, 48 h; series mostly up to 46 µM. The gist of the method: as §1
Assay [9] is described as follows: BET inhibitor-based combinations targeting novel dependencies in MECOM-rearranged (r) AML: MV-4-11 cell line (AID 2202233). Also: nearly all actives have a fitted effect of over 45% in size. Also: potency is read from the fitted curve at half-maximal effect. To be noted: MV-4-11 AML viability, CellTiter-Glo luminescence, 48 h; series mostly up to 46 µM. The gist of the method:
as §2

“And” between values parts separate entries of the source, which are not always exact repeats. Identical values can stand only once. Inconclusive results are not listed. A number with no mark means an inactive call. The source made the active and inactive calls. Calls follow the shape of the dose curve; as a rule, active = well fitted curve in the direction sought with a large enough effect; inconclusive = small, poorly fitted or top-dose-only effect, or another doubt; inactive = no such curve, though single readings can be large; an effect the other way counts as inactive or inconclusive.

Sequence of Cellular tumor antigen p53 (Homo sapiens) (P04637 whole entry, looked up): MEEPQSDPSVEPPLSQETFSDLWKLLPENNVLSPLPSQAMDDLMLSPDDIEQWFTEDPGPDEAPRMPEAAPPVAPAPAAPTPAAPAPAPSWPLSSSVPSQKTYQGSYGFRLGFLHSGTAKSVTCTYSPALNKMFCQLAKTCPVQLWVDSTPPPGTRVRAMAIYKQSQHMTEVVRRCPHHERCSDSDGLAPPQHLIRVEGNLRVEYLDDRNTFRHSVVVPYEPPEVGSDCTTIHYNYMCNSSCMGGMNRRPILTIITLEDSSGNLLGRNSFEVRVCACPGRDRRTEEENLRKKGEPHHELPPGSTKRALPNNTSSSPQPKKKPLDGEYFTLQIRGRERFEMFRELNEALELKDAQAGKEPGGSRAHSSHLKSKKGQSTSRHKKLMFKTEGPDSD

`O=C(Nc1ccc(OC(F)(F)F)cc1)c1sccc1NCc1ccnc2ccccc12`: in assay [1], the activation is 27.4%. For the same compound, the Potency result in assay [2] and in assay [3] was “inactive” each time. The Potency in assay [4] is 5.25 µM (active); in assay [5] it was 10.5 µM (active); in assay [6], 5.9 µM (active); in assay [7] it was 8.33 µM (active); in assay [8], 5.9 µM (active).

For the compound `CS(=O)(=O)CCNCc1ccc(-c2ccc3ncnc(Nc4ccc(OCc5cccc(F)c5)c(Cl)c4)c3c2)o1`, the Potency in assay [1] is 26.9 µM (active); in assay [4], 23.5 µM (active); in [5], 3.72 µM (active); in assay [7], 26.3 µM (active). The Potency result in assay [2], in [3] and in assay [6] was “inactive” throughout.

As to `C[C@@H]1CCN(C(=O)N2CCCC2)C[C@@H]1N(C)c1ncnc2[nH]ccc12`, the activation in [1] was -10.7%. Also, the Potency entry in [2], in assay [3] and in [4] was “inactive” in each case. For the same compound, the Potency in assay [5] was 16.6 µM (active); in assay [6] it was 0.934 µM (active).

As to `COc1cc(F)c(F)c(Nc2ccc(I)cc2F)c1NS(=O)(=O)C1(C[C@H](O)CO)CC1`, the activation in [1] is 4.11%. For the same compound, the Potency result in assay [2] and in [3] was “inactive” in each case. Also, the Potency in [4] was 0.166 µM (active); in [5], 1.32 µM (active); in [6], 0.662 µM (active).

As to `Cc1cn2cc(C(=O)N(C)CCO)cc(N[C@@H]3CCOc4cccc(C)c43)c2n1`, the activation in [1] was -18% and -4.46%. Also, the Potency entry in [2], in assay [3], in [4], in assay [5], in assay [6] and in assay [7] was “inactive” each time. Further, in assay [8], the Potency entry was “inactive”.

Take `C[C@@H](c1ccc2nccn2c1)n1nnc2ncc(-c3cnn(C)c3)nc21`: the activation in assay [1] is 2.86%. The Potency result in [2], in assay [3], in assay [6] and in assay [8] was “inactive” throughout. The figures for the Potency in assay [4] and in assay [7] were 13.2 µM (active) and 20.9 µM (active), respectively.

In the case of `O=c1[nH]c([C@@H]2CCCN2)nc2c1oc1ccc(Cl)cc12`, the activation in [1] was -1%. The Potency entry in assay [2] and in assay [3] was “inactive” in each case. Moreover, the Potency in assay [9] is 13.2 µM (active).

`CC(C)(C)Cn1c(N)nc2ccc(-c3[nH]c(C(C)(C)C)nc3-c3ccc(F)cc3)nc21`: the activation in [1] was -1.62%. Also, the Potency result in [2], in [3] and in assay [6] was “inactive” each time. Also, the Potency in assay [9] is 18.6 µM (active); in assay [5], 23.5 µM (active).

As to `Cc1cccc(CC(=O)N2CCc3c2ccc(-c2cn(C)c4ncnc(N)c24)c3F)n1`, the activation in assay [1] was 0.893%. Also, the Potency entry in [2] and in assay [3] was “inactive” each time. Further, the Potency is 5.9 µM (active) in [9] and 4.17 µM (active) in assay [5].

With `Cc1ccc(-c2ccc3c(ccc4sc5c(c43)NC[C@@H](C)NC5=O)n2)cn1`, the activation in assay [1] is 8.04%. Besides, the Potency result in assay [2] and in [3] was “inactive” in each case. Besides, the Potency in assay [4] is 18.6 µM (active); in assay [5], 26.3 µM (active); in assay [7] it was 26.3 µM (active); in assay [8] it was 26.3 µM (active).

As for `Cc1ccccc1C(=O)c1ccc(Nc2ccc(Br)cc2N)cc1Cl`, the activation in assay [1] is 19.2% and -0.893%. In addition, the Potency entry in [2], in assay [3] and in assay [6] was “inactive” throughout. For the same compound, the Potency in assay [9] is 18.6 µM (active); in [5] it was 23.5 µM (active).

As to `Cc1cnc(CNC(=O)c2c(=O)c3ccc(N4CCCN(C)CC4)nc3n3c2sc2ccccc23)cn1`, the activation in assay [1] is 18.9% and -1.79%. The values for the activity change, negative = inhibition in assay [2] and in assay [3] were 8.69% [at 11.2 µM] and 2.3% [at 11.2 µM], respectively. The Potency in assay [9] is 1.08 µM (active).

In the case of `CN(C)CC(=O)N1CCC(c2ccc(NC(=O)c3ncc(C#N)[nH]3)c(C3=CCCCC3)c2)CC1`, the activation in [1] was -0.715%. The Potency entry in assay [2] and in [3] was “inactive” in each case. For the same compound, the Potency in assay [9] was 0.148 µM (active); in assay [5] it was 10.5 µM (active); in [6], 5.25 µM (active).

On to `Nc1ncnc2c1ncn2[C@@H]1O[C@H](CO)C[C@H]1O`, for which the Potency in [1] was 12 µM (active). The Potency result in [2], in [3], in assay [4], in assay [9], in [7] and in assay [8] was “inactive” each time.

On to `NC(=O)c1cccc(-c2cc(Nc3ccc(OC(F)(F)F)cc3)ncn2)c1`, for which the activation in [1] is -25.2% and 10.7%. The Potency entry in [2] and in [3] was “inactive” in each case. Further, the Potency is 16.6 µM (active) in assay [9] and 1.86 µM (active) in assay [5].

With `CN(NC(=O)CC(=O)NN(C)C(=S)c1ccccc1)C(=S)c1ccccc1`, the Potency in assay [1] was 0.861 µM (active); in assay [4], 0.0525 µM (active); in assay [5] it was 0.0148 µM (active); in assay [6] it was 0.059 µM (active); in assay [7] it was 0.0372 µM (active); in [8], 0.0417 µM (active). Besides, the Potency entry in assay [2] and in [3] was “inactive” each time.

With `Cc1c(F)cc(C(=O)NC2CC2)cc1-c1c(F)cn2c(C(C)(C)C)nnc2c1F`, in [1], the activation was -8.93%. The Potency entry in assay [2], in [3], in assay [4], in [5], in [6] and in assay [7] was “inactive” in each case. Moreover, in assay [8], the Potency entry is “inactive”.

For `Nc1nccc(Oc2ccc(NC(=O)c3c[nH]cc(-c4ccc(F)cc4)c3=O)cc2F)c1Cl`, the Potency is 43.2 µM (active) and 30.1 µM (active) in [1]; 20.9 µM (active) in [4]; 18.6 µM (active) in assay [5]; 9.34 µM (active) in [7]. In addition, the Potency entry in [2] and in assay [3] was “inactive” in each case.

`Nc1cccc(S(=O)(=O)N2CCCN(S(=O)(=O)c3ccc4c(c3)OCCO4)CC2)c1`: the activation in [1] is 17.7%. For the same compound, the Potency result in assay [2], in assay [3], in assay [4], in assay [9] and in assay [8] was “inactive” in each case.
